In PubChem BioAssay (Tox21):
Results filed as inconclusive are left out. Activity calls are given as the source filed them. Calls follow the shape of the full dose curve.

Legend:
[1] = target: Acetylcholinesterase (Homo sapiens) (UniProt P22303); test: Acetylcholinesterase (AChE) small molecule antagonists: colormetric cell-based qHTS assay (AID 1347395); also: nearly all actives have a fitted effect of over 30% in size
In short: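 SH-SY5Y cells, plated overnight at 37 C, were exposed to compounds for 30 min at 37 C and 5% CO2. Acetylthiocholine plus DTNB was then added, and thiocholine from endogenous AChE was quantified colorimetrically after 90 min at 37 C.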

[2] = target: Acetylcholinesterase (Homo sapiens) (UniProt P22303); test: Acetylcholinesterase (AChE) small molecule antagonists: enzyme-based qHTS assay (AID 1347397); conditions: Potency: AChE enzyme activity inhibition; outcome: AChE enzyme activity inhibition; also: nearly all actives have a fitted effect of over 55% in size
In short: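 Recombinant human AChE, dispensed at 50 mU/mL, was preincubated with Tox21 10K compounds or DMSO vehicle for 30 min at room temperature. DTNB plus acetylthiocholine was then added, and thiocholine was measured colorimetrically after a further 10 min.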

[3] = target: Acetylcholinesterase (Homo sapiens) (UniProt P22303); test: Acetylcholinesterase (AChE) small molecule antagonists: fluorescence cell-based qHTS assay (AID 1347398); conditions: Potency: AChE activity; outcome: AChE activity; also: nearly all actives have a fitted effect of over 50% in size
In short: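 Human SH-SY5Y cells were plated overnight at 37 C, exposed to compound for 30 min at 37 C, 5% CO2, then given acetylthiocholine plus Thiolite Green for 40 min at room temperature; thiocholine fluorescence (Ex/Em 490/520 nm) reports endogenous AChE activity.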

[4] = target: Acetylcholinesterase (Homo sapiens) (UniProt P22303); test: Acetylcholinesterase (AChE) small molecule antagonists: enzyme-based qHTS assay with human liver microsomes (AID 1347399); conditions: Potency: qHTS inhibition; outcome: qHTS inhibition; also: nearly all actives have a fitted effect of over 60% in size
In short: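 Recombinant human AChE (50 mU/mL in the enzyme mix) and human liver microsomes (0.25 mg/mL final) were preincubated with compound and NADPH (0.25 mg/mL final) for 30 min at 37 C. Acetylthiocholine/DTNB was then added; thiocholine was read colorimetrically after 10 min at room temperature.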
% is scaled to controls: 0 for no effect and ±100 for the full control effect.

Sequence of Acetylcholinesterase (Homo sapiens) (P22303 whole entry, looked up): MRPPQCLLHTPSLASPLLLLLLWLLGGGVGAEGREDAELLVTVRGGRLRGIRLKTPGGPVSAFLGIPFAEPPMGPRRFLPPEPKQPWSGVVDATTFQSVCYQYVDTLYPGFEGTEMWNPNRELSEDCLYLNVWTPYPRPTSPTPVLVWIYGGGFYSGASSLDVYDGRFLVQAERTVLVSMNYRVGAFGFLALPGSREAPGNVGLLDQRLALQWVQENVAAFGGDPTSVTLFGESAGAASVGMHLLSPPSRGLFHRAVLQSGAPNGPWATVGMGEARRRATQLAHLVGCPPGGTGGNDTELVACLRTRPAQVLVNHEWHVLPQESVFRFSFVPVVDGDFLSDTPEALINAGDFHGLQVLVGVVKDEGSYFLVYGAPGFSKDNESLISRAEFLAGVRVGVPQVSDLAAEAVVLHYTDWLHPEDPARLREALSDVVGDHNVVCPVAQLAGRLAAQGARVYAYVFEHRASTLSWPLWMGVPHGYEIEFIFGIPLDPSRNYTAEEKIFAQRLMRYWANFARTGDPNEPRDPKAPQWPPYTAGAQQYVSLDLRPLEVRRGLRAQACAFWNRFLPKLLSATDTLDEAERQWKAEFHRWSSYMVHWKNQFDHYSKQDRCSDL

CC1=CCC(C(C)(C)O)CC1 (stereo not given)
inactive: Potency [1] | Potency [2] | Potency [3] | Potency [4]

CC(C)OC(C)C
inactive: Potency [1] | Potency [2] | Potency [3] | Potency [4]

C1=CCCC1
inactive: Potency [1] | Potency [2] | Potency [3] | Potency [4]

O=c1[nH][nH]c2ccccc12
inactive: Potency [1] | Potency [2] | Potency [3] | Potency [4]

CC(C)[C@@H]1CC[C@@H](C)CC1=O
inactive: Potency [1] | Potency [2] | Potency [3] | Potency [4]

CN=C(N)NC(=O)Nc1c(C)cccc1C
inactive: Potency [1] | Potency [2] | Potency [3] | Potency [4]

O[Si](c1ccccc1)(c1ccccc1)c1ccccc1
inactive: Potency [1] | Potency [2] | Potency [3] | Potency [4]

CCCCC(CC)COC(=O)CC(C(=O)OCC(CC)CCCC)S(=O)(=O)O (stereo not given)
inactive: Potency [1] | Potency [2] | Potency [3] | Potency [4]

CC(C)(C)c1ccc(O)c(C(C)(C)C)c1
inactive: Potency [1] | Potency [2] | Potency [3] | Potency [4]

NCC1CCC(C(=O)Oc2ccc(CCC(=O)O)cc2)CC1 (stereo not given)
inactive: Potency [1] | Potency [2] | Potency [3] | Potency [4]

CCCCC(CC)COC(=O)c1ccccc1C(=O)O (stereo not given)
inactive: Potency [1] | Potency [2] | Potency [3] | Potency [4]

O=C(CCN1CCN(CCO)CC1)N1c2ccccc2Sc2ccc(C(F)(F)F)cc21
inactive: Potency [1] | Potency [2] | Potency [3] | Potency [4]

O=S(=O)(O)c1ccc2ccccc2c1
inactive: Potency [1] | Potency [2] | Potency [3] | Potency [4]

CCCCCCc1ccc(O)cc1O
inactive: Potency [1] | Potency [2] | Potency [3] | Potency [4]

CCc1nnc(NS(=O)(=O)c2ccc(N)cc2)s1
inactive: Potency [1] | Potency [2] | Potency [3] | Potency [4]

O=C(OCc1ccccc1)c1ccccc1
inactive: Potency [1] | Potency [2] | Potency [3] | Potency [4]

CO[C@@]1(NC(=O)CSCC#N)C(=O)N2C(C(=O)O)=C(CSc3nnnn3C)CS[C@@H]21
inactive: Potency [1] | Potency [2] | Potency [3] | Potency [4]

CCC(C)(C)c1ccc(CC(C)CN2C[C@@H](C)O[C@@H](C)C2)cc1 (stereo not given in full)
inactive: Potency [1] | Potency [2] | Potency [3] | Potency [4]

CC(=O)OCC(=O)[C@@]12N=C(C)O[C@@H]1C[C@H]1[C@@H]3CCC4=CC(=O)C=C[C@]4(C)[C@H]3[C@@H](O)C[C@@]12C
inactive: Potency [1] | Potency [2] | Potency [3] | Potency [4]

CCCCCC(=O)O
inactive: Potency [1] | Potency [2] | Potency [3] | Potency [4]

CCCCCOC(=O)CCC
inactive: Potency [1] | Potency [2] | Potency [3] | Potency [4]

CCC(C)(C)C1CCCCC1OC(C)=O (stereo not given)
inactive: Potency [1] | Potency [2] | Potency [3] | Potency [4]

COCCC(=O)OC
inactive: Potency [1] | Potency [2] | Potency [3] | Potency [4]

CNc1ccc([N+](=O)[O-])cc1
inactive: Potency [1] | Potency [2] | Potency [3] | Potency [4]

CN=C(NC#N)Nc1ccc(C2=NNC(=O)CC2C)cc1 (stereo not given)
inactive: Potency [1] | Potency [2] | Potency [3] | Potency [4]

CC(CC=O)CCCC(C)(C)O (stereo not given)
inactive: Potency [1] | Potency [2] | Potency [3] | Potency [4]

O=c1ccc2ccccc2o1
inactive: Potency [1] | Potency [2] | Potency [3] | Potency [4]

O=c1cc(O)c(Cl)c[nH]1
inactive: Potency [1] | Potency [2] | Potency [3] | Potency [4]

Cc1ccc2ccc(Cl)cc2n1
inactive: Potency [1] | Potency [2] | Potency [3] | Potency [4]

CC1=CC[C@@H](C(C)(C)O)CC1
inactive: Potency [1] | Potency [2] | Potency [3] | Potency [4]

C=C1CC[C@H](O)C/C1=C\C=C1/CCC[C@]2(C)[C@@H]([C@H](C)CCCC(C)C)CC[C@@H]12
inactive: Potency [1] | Potency [2] | Potency [3] | Potency [4]

CCC[Si](OC)(OC)OC
inactive: Potency [1] | Potency [2] | Potency [3] | Potency [4]

O=S(=O)(O)c1cc(S(=O)(=O)O)c2c(N=Nc3ccccc3)c(O)ccc2c1
inactive: Potency [1] | Potency [2] | Potency [3] | Potency [4]

CCc1cc(C(C)(C)C)c(O)c(C(C)(C)C)c1
inactive: Potency [1] | Potency [2] | Potency [3] | Potency [4]

Cc1c(C)c2c(c(C)c1O)CC[C@@](C)(CCC[C@H](C)CCC[C@H](C)CCCC(C)C)O2
inactive: Potency [1] | Potency [2] | Potency [3] | Potency [4]

CC(=O)NCc1c(I)c(NC(C)=O)c(I)c(C(=O)O)c1I
inactive: Potency [1] | Potency [2] | Potency [3] | Potency [4]

C=C[C@@]1(C)CC(=O)[C@]2(O)[C@@]3(C)[C@@H](O)CCC(C)(C)[C@@H]3[C@H](O)[C@H](OC(C)=O)[C@@]2(C)O1
inactive: Potency [1] | Potency [2] | Potency [3] | Potency [4]

C=C(C)C(=O)OCCCCCCCCCCCCCCCCCC
inactive: activity, negative = inhibition [1] 0.231% [at 23.6 µM] | activity change, negative = inhibition [2] 0.946% [at 23.6 µM] | activity change, negative = inhibition [3] 2.72% [at 23.8 µM] | activity change, negative = inhibition [4] 0.563% [at 23.6 µM]

O=NN(CCCl)C(=O)NCCCl
inactive: Potency [1] | Potency [2] | Potency [3] | Potency [4]

Cc1ccc(S(=O)(=O)NC(=O)NN2CC3CCCC3C2)cc1 (stereo not given)
inactive: Potency [1] | Potency [2] | Potency [3] | Potency [4]

CC(=O)N[C@@H](CCC(N)=O)C(=O)O
inactive: Potency [1] | Potency [2] | Potency [3] | Potency [4]

CCOC(C)OCC
inactive: Potency [1] | Potency [2] | Potency [3] | Potency [4]

C[C@@H]1C[C@H]2[C@@H]3CCC4=CC(=O)C=C[C@]4(C)[C@@]3(F)[C@@H](O)C[C@]2(C)[C@@]1(O)C(=O)COC(=O)c1ccncc1
inactive: Potency [1] | Potency [2] | Potency [3] | Potency [4]

CC[C@H](C)COC(=O)/C=C/c1ccc(N=Cc2ccc(OC)cc2)cc1
inactive: Potency [1] | Potency [2] | Potency [3] | Potency [4]

CCCCN(CCCC)CCCC
inactive: Potency [1] | Potency [2] | Potency [3] | Potency [4]

CC[N+](CC)(CC(=O)Nc1c(C)cccc1C)Cc1ccccc1 (tested in a mixture with another compound)
inactive: Potency [1] | Potency [2] | Potency [3] | Potency [4]

CO[Si](OC)(OC)c1ccccc1
inactive: Potency [1] | Potency [2] | Potency [3] | Potency [4]

Cc1cc(C)c(S(=O)(=O)O)cc1N=Nc1cc(S(=O)(=O)O)c2ccccc2c1O
inactive: Potency [1] | Potency [2] | Potency [3] | Potency [4]

Cc1cccc(NC(=S)N(C)C)c1
inactive: Potency [1] | Potency [2] | Potency [3] | Potency [4]

Cc1ccccc1C(=O)Nc1ccc(C(=O)N2CCCC(N(C)C)c3ccccc32)cc1 (stereo not given)
inactive: Potency [1] | Potency [2] | Potency [3] | Potency [4]

CC1(C)C(=O)N(Cl)C(=O)N1Br
inactive: Potency [1] | Potency [2] | Potency [3] | Potency [4]

O=C(NO)C1(NS(=O)(=O)c2ccc(Oc3ccc(F)cc3)cc2)CCOCC1
inactive: Potency [1] | Potency [2] | Potency [3] | Potency [4]

CC[C@H](C)C(=O)O[C@H]1C[C@@H](C)C=C2C=C[C@H](C)[C@H](CC[C@@H]3C[C@@H](O)CC(=O)O3)[C@H]21
inactive: Potency [1] | Potency [2] | Potency [3] | Potency [4]

Nc1ccc(S(=O)(=O)Nc2nccs2)cc1
inactive: Potency [1] | Potency [2] | Potency [3] | Potency [4]

Cc1cc(C)c(C(=O)O)c(C)c1
inactive: Potency [1] | Potency [2] | Potency [3] | Potency [4]

CCC/C=C/C=O
inactive: Potency [1] | Potency [2] | Potency [3] | Potency [4]

BrCc1cccc(Oc2ccccc2)c1
inactive: Potency [1] | Potency [2] | Potency [3] | Potency [4]

C[C@H](CCC(=O)O)[C@H]1CC[C@H]2[C@@H]3[C@H](O)C[C@@H]4C[C@H](O)CC[C@]4(C)[C@H]3CC[C@]12C
inactive: Potency [1] | Potency [2] | Potency [3] | Potency [4]

CCOC(=O)N1CCC(n2c(=O)[nH]c3cc(Cl)ccc32)CC1
inactive: Potency [1] | Potency [2] | Potency [3] | Potency [4]

CCc1cccc2c3c([nH]c12)C(CC)(CC(=O)O)OCC3 (stereo not given)
inactive: Potency [1] | Potency [2] | Potency [3] | Potency [4]
